Results reported in PubChem BioAssay (NCI).
Several values for one entry are separate records, joined by “and”; a condition that tells them apart may be missing. Equal values may be shown once. About 83,000 compounds went through this panel and 20% of them were active in at least one assay; those are over-represented in the sample as a whole.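 The endpoint reported here, percent growth, reads 100 for growth as untreated, 0 for no net growth and -100 for all cells dead.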 Activity calls are given as the source filed them. Rule for the calls: active = growth percent below 10; inactive = the rest.

What was measured:
Assay in all cases: NCI-60 one-dose screen, 48 h (100 = growth as untreated, 0 = no growth, -100 = all killed)
Conditions in all cases: 10 µM unless noted
[1] = tested on: HCT-15 colon
[2] = tested on: HT29 colon
[3] = tested on: SNB-75 CNS
[4] = tested on: SNB-19 CNS
[5] = tested on: U251 CNS
[6] = tested on: PC-3 prostate
[7] = tested on: SK-MEL-5 melanoma
[8] = tested on: UACC-62 melanoma
[9] = tested on: LOX IMVI melanoma
[10] = tested on: SK-MEL-28 melanoma

Structure (SMILES)	growth [1]	growth [2]	growth [3]	growth [4]	growth [5]	growth [6]	growth [7]	growth [8]	growth [9]	growth [10]
CCCCCCCC/C=C\CCCCCCCCOc1ccccc1CC(=O)NCC[N+]1(C)CCOCC1	92.5% (inactive)	44.9% (inactive)	47.7% (inactive)	32.8% (inactive)	12.3% (inactive)	21.7% (inactive)	89.3% (inactive)	68% (inactive)	71.8% (inactive)	93.8% (inactive)
C=C1C(=O)O[C@H]2[C@H]1CC/C(COC(=O)NCc1ccc(Cn3c(=O)sn(CCCI)c3=O)cc1)=C\CC[C@@]1(C)O[C@@H]21	26.9% (inactive)	-46.1% (active)	71.7% (inactive)	96.2% (inactive)	50.9% (inactive)	49.2% (inactive)	91.9% (inactive)	15.6% (inactive)	-24.5% (active)	4.93% (active)
CCOC(=O)C1=C(C)N=C2SC=C(c3ccc(F)cc3)N2[C@H]1c1cn(-c2ccccc2)nc1-c1ccc(Cl)cc1	92.9% (inactive)	101% (inactive)	78.2% (inactive)	92.1% (inactive)	88% (inactive)	80.7% (inactive)	96.4% (inactive)	81.6% (inactive)	95.7% (inactive)	106% (inactive)
O=c1c2c([nH]c3ccccc13)CCCC2	94.8% (inactive) and 23.8% (inactive)	102% (inactive) and 2.59% (active)	33.5% (inactive)	102% (inactive) and 56.9% (inactive)	97.4% (inactive) and 24.3% (inactive)	85.3% (inactive) and 57.9% (inactive)	99.3% (inactive) and 37.5% (inactive)	89.6% (inactive) and 53.7% (inactive)	102% (inactive) and 37.3% (inactive)	106% (inactive) and 53.8% (inactive)
Cc1nnc(NS(=O)(=O)c2ccc(N=Nc3ccc(N)nc3N)cc2)s1	99.7% (inactive) and 107% (inactive)	108% (inactive) and 104% (inactive)	92% (inactive) and 89.6% (inactive)	100% (inactive) and 112% (inactive)	105% (inactive) and 106% (inactive)	93.8% (inactive) and 98.2% (inactive)	117% (inactive)	97% (inactive) and 111% (inactive)	93.2% (inactive) and 101% (inactive)	111% (inactive) and 116% (inactive)
NC1=CC(=O)c2cccnc2C1=O	19.9% (inactive)	54.8% (inactive)	-81.2% (active)	6.26% (active)	-82% (active)	15.4% (inactive)	-97.8% (active)	-90.5% (active)	-74.3% (active)	-73.7% (active)
O=C(CN1C(=O)S/C(=C\C(Cl)=C\c2ccccc2)C1=O)NCCCn1ccnc1	1.15% (active)	10.5% (inactive)	32% (inactive)	57.5% (inactive)	45.6% (inactive)	45.8% (inactive)	64.1% (inactive)	18.8% (inactive)	-52.3% (active)	12.4% (inactive)
COc1ccc(/C(C)=C(\c2ccc(OCCN3CCOCC3)cc2)c2ccc(OC(=O)C3CCCCC3)cc2)cc1	102% (inactive)	102% (inactive)	110% (inactive)	107% (inactive)	103% (inactive)	104% (inactive)	110% (inactive)	110% (inactive)	102% (inactive)	106% (inactive)
Cc1nc(Nc2ncc(C(=O)Nc3c(C)cccc3Cl)s2)cc(N2CCN(CCO)CC2)n1	32.5% (inactive) and 21.3% (inactive)	5.06% (active) and -19.7% (active)	-32.6% (active) and -35.7% (active)	68.7% (inactive) and 40.1% (inactive)	57.6% (inactive) and 37.2% (inactive)	54.1% (inactive) and 40.7% (inactive)	66.6% (inactive) and 53.8% (inactive)	55.3% (inactive) and 34.9% (inactive)	-66.3% (active) and -93.8% (active)	64% (inactive) and 36% (inactive)
CN(Cc1ccccc1)c1nc(Cl)c(C2CC(c3ccc(F)cc3)=NN2C=O)s1 (stereo not given)	90.4% (inactive)	95.4% (inactive)	97.3% (inactive)	98.1% (inactive)	97.7% (inactive)	83.6% (inactive)	90.4% (inactive)	79.2% (inactive)	92.8% (inactive)	106% (inactive)
CC[C@H](C)[C@H](NC(=O)[C@@H](N)CCC(N)=O)C(=O)N[C@@H](Cc1ccc(O)cc1)C(=O)N[C@@H](CCCCN)C(=O)N[C@@H](CCCCN)C(=O)N[C@@H](Cc1ccc(O)cc1)C(=O)N[C@@H](CCCNC(=N)N)C(=O)N[C@H](C(=O)N[C@@H](Cc1c[nH]c2ccccc12)C(=O)N[C@@H](Cc1ccc(O)cc1)C(=O)N[C@@H](CCCNC(=N)N)C(=O)N[C@@H](CCCCN)C(=O)N[C@@H](C)C(=O)N[C@@H](Cc1c[nH]c2ccccc12)C(=O)N[C@@H](CCCCN)C(=O)N[C@H](C(=O)N[C@@H](CC(C)C)C(=O)NCC(=O)N[C@@H](CCCCN)C(=O)N[C@H](C(N)=O)C(C)C)C(C)C)[C@@H](C)O	4.9% (active)	63.6% (inactive)	15.5% (inactive)	49.3% (inactive)	23.7% (inactive)	-37% (active)	-38% (active)	-71.2% (active)	69.8% (inactive)	16.3% (inactive)
Cc1nc2cccc(NCCCCC(=O)NO)c2c(=O)n1-c1ccccc1	71.6% (inactive)	52.1% (inactive)	45.1% (inactive)	65.5% (inactive)	70.2% (inactive)	63% (inactive)	34.9% (inactive)	31.8% (inactive)	75.8% (inactive)	58.3% (inactive)
O=C(CCl)N(O)c1ccc(/C=C/c2ccccc2)cc1	78.3% (inactive) and 66.3% (inactive)	73.1% (inactive) and 38.7% (inactive)	95.9% (inactive) and 96.3% (inactive)	90.1% (inactive) and 86.7% (inactive)	81.5% (inactive) and 73.5% (inactive)	85.7% (inactive) and 86.6% (inactive)	68.6% (inactive) and 65.3% (inactive)	74.6% (inactive) and 72.2% (inactive)	46.8% (inactive) and 36.1% (inactive)	107% (inactive) and 112% (inactive)
CC[C@H](C)[C@H](NC(=O)[C@H](CCCCN)NC(=O)[C@H](CCCCN)NC(=O)[C@@H](NC(=O)[C@@H](NC(=O)[C@@H](N)Cc1cnc[nH]1)[C@@H](C)CC)[C@@H](C)CC)C(=O)N[C@@H](CCCNC(=N)N)C(=O)N[C@H](C(=O)N[C@@H](Cc1c[nH]c2ccccc12)C(=O)N[C@@H](Cc1ccc(O)cc1)C(=O)N[C@@H](CCCNC(=N)N)C(=O)N[C@@H](CCCCN)C(=O)N[C@@H](C)C(=O)N[C@@H](Cc1c[nH]c2ccccc12)C(=O)N[C@@H](Cc1cnc[nH]1)C(=O)N[C@H](C(=O)N[C@@H](CC(C)C)C(=O)NCC(=O)N[C@@H](CCCCN)C(=O)N[C@H](C(N)=O)C(C)C)C(C)C)[C@@H](C)O	21.4% (inactive)	60.4% (inactive)	72.7% (inactive)	58.6% (inactive)	20.2% (inactive)	67.1% (inactive)	13.2% (inactive)	-56.3% (active)	70.5% (inactive)	18.9% (inactive)
CCCCCO/N=C\c1c2c(O)c3c(O)c(C)c4c(c3c1O)C(=O)C(C)(O/C=C\C(OC)C(C)C(OC(C)=O)C(C)C(O)C(C)C(O)C(C)/C=C\C=C(\C)C(=O)N2)O4 (stereo not given)	16.1% (inactive)	2.51% (active)	39.3% (inactive)	33.5% (inactive)	16.8% (inactive)	13.1% (inactive)	15.3% (inactive)	24.1% (inactive)	23.2% (inactive)	39.5% (inactive)
Cn1cc(-c2csc(-c3c[nH]c4ccc(F)cc34)n2)c2cnccc21	-69.7% (active)	-52.6% (active)	-89.1% (active)	14.3% (inactive)	-74.6% (active)	20.5% (inactive)	-97% (active)	-78.5% (active)	-90.4% (active)	-95.9% (active)
COC(=O)c1nc(-c2ccc(C)cc2)oc1S(=O)(=O)c1ccc(Cl)cc1	73.5% (inactive)	102% (inactive)	100% (inactive)	96.4% (inactive)	93.4% (inactive)	97% (inactive)	96.5% (inactive)	90.4% (inactive)	42.3% (inactive)	99% (inactive)
COC(=O)[C@H]1Cc2c([nH]c3ccccc23)[C@@H](c2cccs2)N1	102% (inactive)	97.1% (inactive)	83.8% (inactive)	98.2% (inactive)	97.7% (inactive)	100% (inactive)	100% (inactive)	89.5% (inactive)	104% (inactive)	107% (inactive)
COc1ccc(-c2ccc(-c3ccc(C(=N)N)cn3)o2)cc1Cl	18.7% (inactive)	4.81% (active)	89.3% (inactive)	40% (inactive)	0.889% (active)	46.1% (inactive)	12% (inactive)	86.5% (inactive)	-71% (active)	70.1% (inactive)
CN1CCN(c2ccc(Nc3ncc(C(N)=O)c(NCCCNC(=O)C4CCC4)n3)cc2)CC1	111% (inactive)	44.4% (inactive)	67.7% (inactive)	63.9% (inactive)	67% (inactive)	77.6% (inactive)	92.3% (inactive)	108% (inactive)	64.8% (inactive)	103% (inactive)
CCOC(=O)C(=CCC(C)C)C(=O)OCC	100% (inactive)	104% (inactive)	93.1% (inactive)	98.7% (inactive)	98.8% (inactive)	95.5% (inactive)	103% (inactive)	93% (inactive)	93.3% (inactive)	107% (inactive)
CC12CCC(C(=O)CC1=O)C2(C)C (stereo not given)	103% (inactive) and 106% (inactive)	108% (inactive) and 109% (inactive)	87.5% (inactive) and 95.1% (inactive)	107% (inactive) and 105% (inactive)	99.6% (inactive) and 100% (inactive)	97.2% (inactive) and 104% (inactive)	99.8% (inactive) and 104% (inactive)	102% (inactive) and 106% (inactive)	97.3% (inactive) and 95.3% (inactive)	106% (inactive)
